Measurements taken from PubChem BioAssay.
Results filed as inconclusive are left out. Activity calls are given as the source filed them.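 How the source made its calls, unless noted: active means superoxide response below 65% of plate, a cut near 3 SD across the whole screen; inactive means the rest.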

Assays:
[1] = yeast TOR pathway RPL19A-GFP modulators, primary screen, cell-based, S. cerevisiae, multiplex flow cytometry (AID 1862; in the data active means percent of DMSO control GFP below about 86%;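 further: lower values mimic rapamycin by blocking the RPL19A rise seen in DMSO cells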); conditions: S. cerevisiae RPL19A-GFP strain, flow cytometry fluorescence, 3 h; at 10 µM; stronger effect = lower value
[2] = modulators of MEP2-GFP levels in yeast, primary screen, S. cerevisiae, multiplex flow cytometry (AID 1867;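 active means GFP response, as percent of the DMSO control, above the screen-wide mean plus 3 SD, about 139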;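 further: median GFP channel fluorescence of barcode-gated MEP2-GFP cells measured by flow cytometry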); conditions: S. cerevisiae MEP2-GFP strain, 3 h, at 10 µM, stronger effect = higher value, 100% means same as DMSO wells
[3] = modulators of CIT2-GFP expression in yeast, primary screen, S. cerevisiae, GFP fusion, multiplex flow cytometry (AID 1870;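 active means percent response above a set limit, the screen-wide mean plus 3 SD, cut at about 130% in these data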;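 further: barcoded CIT2-GFP strain pooled with four other GFP strains with rapamycin as positive control; median GFP fluorescence per well over plate mean of DMSO wells so 100% = DMSO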); conditions: 3 h, at 10 µM, stronger effect = higher value
[4] = modulators of LAP4-GFP expression in yeast, primary screen, S. cerevisiae, multiplex flow cytometry (AID 1873;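 active means GFP signal, as percent of the solvent control, above the screen mean plus 3 SD, about 149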); conditions: 3 h, at 10 µM, stronger effect = higher value
[5] = inhibitors of CD8+ T cell-vesicle binding, pilot screen, LFA-1/ICAM-1 modulator project, MLPCN validation set, flow cytometry (AID 2523;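 active means response below a set limit, under 55% cells CD8-positive and vesicle-bound, and CD8 cells' 90th-percentile brightness under 279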;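 on vesicle binding response: mean PE anti-B7-1 fluorescence of CD8+ cells relative to row control; 100% = QL9-loaded vesicles with DMSO vehicle in the same plate row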); conditions: 2C mouse CD8+ T cells, at 7 µM, stronger effect = lower value; double positive events: measured here: CD8+/vesicle+ event percentage
[6] = target: Integrin beta-1 (Homo sapiens) + Integrin alpha-4 (Homo sapiens) (UniProt P13612+P05556); test: inhibition of HUTS-21 binding to VLA-4, pilot screen, VLA-4 allosteric modulator project, U937 cells, HUTS-21 mAb, flow cytometry, validation set (AID 2674;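 active means inhibition above 50%, about 3 SD of the validation set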;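 further: antibody binding induced by the VLA-4 ligand LDV present at three times its Kd; 0% = LDV ligand with antibody and no compound and 100% = antibody without LDV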); conditions: HUTS-21 LIBS mAb binding, at 6.7 µM, stronger effect = higher value, binding induced by LDV ligand
[7] = superoxide lowering in aged yeast cells, pilot screen, validation compound set (AID 2706);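 further: yeast exposed to compound for one week at 30 degrees C before staining; 100% = mean of all compound wells on the same plate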; conditions: S. cerevisiae aging, superoxide DHE fluorescence; at 10 µM, stronger effect = lower value
[8] = target: Beta-adrenergic receptor kinase 1 (Homo sapiens) (UniProt P25098); test: GRK2 binders displacing RNA aptamer, biochemical, validation, human GRK2, bead flow cytometry (AID 488806;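 active means aptamer binding inhibition above 30%, about 3 SD of noise from non-fluorescent compounds; inactive means inhibition at or below 30%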); conditions: bead-bound GRK2, FAM-aptamer displacement, at 10 µM, stronger effect = higher value
[9] = target: Beta-2 adrenergic receptor (Homo sapiens) (UniProt P07550); test: beta2AR agonists driving receptor internalization, pilot screen, cell-based, FAP fluorogen, flow cytometry, validation set (AID 504459;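 active means percent response above 42, roughly 3 SD of non-fluorescent test compounds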;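 further: agonist-driven loss of surface beta2AR via internalization measured by FAP dye flow cytometry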); conditions: Am2.2-beta2AR cells, FAP surface receptor flow cytometry; at 10 µM; stronger effect = higher value
[10] = target: AP-2 complex subunit beta (Homo sapiens) (UniProt P63010); test: inhibitors of arrestin peptide binding to AP2, pilot screen, biochemical, validation set, GST-AP2 beads, flow cytometry (AID 504541;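 active means inhibition above 54%, about 3 SD of non-fluorescent compounds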;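 further: AP2 carries R879A mutation and is captured from E. coli lysate; bead-bound FITC arrestin peptide fluorescence measuring arrestin peptide binding to AP2; 0% = DMSO wells and 100% = excess unlabeled arrestin peptide control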); conditions: FITC arrestin peptide, at 10 µM, stronger effect = higher value, AP2 beta2 appendage fragment, R879A mutant
[11] = yeast V-ATPase proton transport modulators, S. cerevisiae, pHLuorin, HTS validation (AID 504600; in the data active means response above about 15%;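 further: plate controls were DMSO for no effect and reference compound for full effect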); conditions: S. cerevisiae pHLuorin cytosolic pH, at 10 µM, stronger effect = higher value
[12] = test system: anti-desmoglein-3 scFv antibody binding to human DSG3; test: inhibitors of anti-DSG3 scFv binding to DSG3, pilot screen, biochemical, validation compound set, bead-based, flow cytometry (AID 588368;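 active means binding below the plate cutoff, the plate median minus 3 SD, with a reading above zero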;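 further: signal is the median channel fluorescence of bead-bound GFP antibody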); conditions: Protein G beads, DSG3-Fc, scFv-GFP binding, at 10 µM, stronger effect = lower value
[13] = inhibitors of fungal efflux pumps CDR1, CDR2, MDR1, pilot screen, validation compound set, multiplex, phenotypic (AID 588506;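 active means efflux inhibition above 0.42, the validation set average plus 4 SD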;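 further: Nile Red retained in cells so higher fluorescence means more efflux inhibition; 0 = negative control wells and 1 = enniatin B 25 µM full block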); conditions: S. cerevisiae pump-expressing triplex, Nile Red efflux flow cytometry; at 10 µM; stronger effect = higher value; the pumps come from Candida albicans
[14] = target: ATP-binding cassette sub-family B member 6 (Homo sapiens) (UniProt Q9NP58); test: ABCB6 transporter inhibitors, pilot screen, K562-ABCB6 cells, flow cytometry, validation set (AID 588550;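 active means inhibition above the screen-wide mean plus 3 SD, about 51%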;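 further: 0% = DMSO wells and 100% = benzethonium chloride 70 µM positive control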); conditions: K562-ABCB6 porphyrin accumulation, 1 h, at 10 µM, stronger effect = higher value
[15] = promoters of myeloid differentiation in arrested cells, primary screen, cell-based, GFP/MAC1 double positive, flow cytometry, validation set (AID 588685;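 active means differentiation response of at least 50%, scaled between solvent and reference control, from cells with both markers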;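 further: compound exposure lasts four days before antibody staining and flow analysis; 0% = DMSO wells and 100% = 5 µM fulvestrant positive control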); conditions: ER-HoxA9 marrow cells, stronger effect = higher value, normalized: vehicle 0, fulvestrant 100

Chain of Beta-adrenergic receptor kinase 1 (Homo sapiens) (P25098 whole entry, looked up): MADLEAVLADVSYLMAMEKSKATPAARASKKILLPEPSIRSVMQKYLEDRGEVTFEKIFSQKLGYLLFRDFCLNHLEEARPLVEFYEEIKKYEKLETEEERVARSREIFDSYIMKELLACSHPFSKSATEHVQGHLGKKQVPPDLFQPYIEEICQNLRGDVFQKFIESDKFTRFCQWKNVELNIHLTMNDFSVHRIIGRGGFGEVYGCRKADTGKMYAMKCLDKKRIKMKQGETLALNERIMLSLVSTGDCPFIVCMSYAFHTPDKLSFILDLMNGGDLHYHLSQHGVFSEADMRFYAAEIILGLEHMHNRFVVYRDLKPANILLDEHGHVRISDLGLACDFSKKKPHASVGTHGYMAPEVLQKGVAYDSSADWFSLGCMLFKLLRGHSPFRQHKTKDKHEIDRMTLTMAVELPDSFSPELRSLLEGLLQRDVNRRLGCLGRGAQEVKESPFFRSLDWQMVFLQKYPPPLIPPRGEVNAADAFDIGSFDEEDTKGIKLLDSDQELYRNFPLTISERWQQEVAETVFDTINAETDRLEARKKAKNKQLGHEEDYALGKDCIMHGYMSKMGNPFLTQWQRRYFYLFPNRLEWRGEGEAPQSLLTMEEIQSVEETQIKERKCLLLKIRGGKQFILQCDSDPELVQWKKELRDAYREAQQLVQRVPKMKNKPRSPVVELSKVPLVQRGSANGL
Chain of Integrin beta-1 (Homo sapiens) + Integrin alpha-4 (Homo sapiens) (P05556 whole entry, looked up): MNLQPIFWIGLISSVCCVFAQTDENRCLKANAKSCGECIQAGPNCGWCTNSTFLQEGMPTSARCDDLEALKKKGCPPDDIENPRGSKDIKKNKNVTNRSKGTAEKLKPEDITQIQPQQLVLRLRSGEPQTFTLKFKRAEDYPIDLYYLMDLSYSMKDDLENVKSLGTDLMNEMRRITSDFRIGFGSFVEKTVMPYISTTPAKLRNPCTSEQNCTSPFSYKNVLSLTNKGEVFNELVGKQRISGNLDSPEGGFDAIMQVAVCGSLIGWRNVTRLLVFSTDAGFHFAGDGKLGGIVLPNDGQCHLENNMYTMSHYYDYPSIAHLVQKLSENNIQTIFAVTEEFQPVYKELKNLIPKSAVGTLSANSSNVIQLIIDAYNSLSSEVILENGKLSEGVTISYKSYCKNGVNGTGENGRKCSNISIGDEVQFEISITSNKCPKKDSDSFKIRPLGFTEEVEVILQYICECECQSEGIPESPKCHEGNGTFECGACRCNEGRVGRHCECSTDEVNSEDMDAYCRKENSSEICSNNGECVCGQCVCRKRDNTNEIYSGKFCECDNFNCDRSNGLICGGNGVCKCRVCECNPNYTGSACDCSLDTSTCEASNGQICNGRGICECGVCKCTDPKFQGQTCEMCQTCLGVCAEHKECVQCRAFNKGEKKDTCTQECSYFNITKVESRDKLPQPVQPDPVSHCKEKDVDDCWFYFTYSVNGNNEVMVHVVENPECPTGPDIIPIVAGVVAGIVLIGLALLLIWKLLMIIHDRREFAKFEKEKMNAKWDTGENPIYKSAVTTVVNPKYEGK
Chain of Integrin beta-1 (Homo sapiens) + Integrin alpha-4 (Homo sapiens) (P13612 whole entry, looked up): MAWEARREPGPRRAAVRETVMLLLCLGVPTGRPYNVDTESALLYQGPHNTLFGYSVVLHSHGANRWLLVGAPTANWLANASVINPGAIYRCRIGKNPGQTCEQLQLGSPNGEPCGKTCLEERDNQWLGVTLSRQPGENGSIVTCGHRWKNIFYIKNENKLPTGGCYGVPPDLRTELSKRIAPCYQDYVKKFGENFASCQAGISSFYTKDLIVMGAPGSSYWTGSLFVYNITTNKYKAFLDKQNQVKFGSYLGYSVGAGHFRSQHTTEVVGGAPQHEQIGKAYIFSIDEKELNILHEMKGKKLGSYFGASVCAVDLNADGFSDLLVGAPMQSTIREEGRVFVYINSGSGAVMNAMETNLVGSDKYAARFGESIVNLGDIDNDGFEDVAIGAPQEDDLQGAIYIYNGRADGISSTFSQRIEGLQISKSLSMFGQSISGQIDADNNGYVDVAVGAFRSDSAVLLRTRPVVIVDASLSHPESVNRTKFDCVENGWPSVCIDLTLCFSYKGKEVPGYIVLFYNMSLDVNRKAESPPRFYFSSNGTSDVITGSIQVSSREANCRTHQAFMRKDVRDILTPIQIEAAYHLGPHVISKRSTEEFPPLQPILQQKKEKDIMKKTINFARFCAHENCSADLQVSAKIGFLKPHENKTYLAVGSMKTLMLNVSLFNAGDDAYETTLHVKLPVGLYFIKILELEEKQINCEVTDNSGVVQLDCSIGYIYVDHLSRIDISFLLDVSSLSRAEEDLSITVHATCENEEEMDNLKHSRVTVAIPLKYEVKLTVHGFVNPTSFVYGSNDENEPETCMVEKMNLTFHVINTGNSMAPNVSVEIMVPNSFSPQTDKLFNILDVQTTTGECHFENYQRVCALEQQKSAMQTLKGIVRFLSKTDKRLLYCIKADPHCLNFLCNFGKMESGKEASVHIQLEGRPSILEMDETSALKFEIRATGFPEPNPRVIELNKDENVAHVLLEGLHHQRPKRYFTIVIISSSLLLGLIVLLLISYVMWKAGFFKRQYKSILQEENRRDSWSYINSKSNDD
Chain of AP-2 complex subunit beta (Homo sapiens) (P63010 whole entry, looked up, the tested form may be a part, one chain of several): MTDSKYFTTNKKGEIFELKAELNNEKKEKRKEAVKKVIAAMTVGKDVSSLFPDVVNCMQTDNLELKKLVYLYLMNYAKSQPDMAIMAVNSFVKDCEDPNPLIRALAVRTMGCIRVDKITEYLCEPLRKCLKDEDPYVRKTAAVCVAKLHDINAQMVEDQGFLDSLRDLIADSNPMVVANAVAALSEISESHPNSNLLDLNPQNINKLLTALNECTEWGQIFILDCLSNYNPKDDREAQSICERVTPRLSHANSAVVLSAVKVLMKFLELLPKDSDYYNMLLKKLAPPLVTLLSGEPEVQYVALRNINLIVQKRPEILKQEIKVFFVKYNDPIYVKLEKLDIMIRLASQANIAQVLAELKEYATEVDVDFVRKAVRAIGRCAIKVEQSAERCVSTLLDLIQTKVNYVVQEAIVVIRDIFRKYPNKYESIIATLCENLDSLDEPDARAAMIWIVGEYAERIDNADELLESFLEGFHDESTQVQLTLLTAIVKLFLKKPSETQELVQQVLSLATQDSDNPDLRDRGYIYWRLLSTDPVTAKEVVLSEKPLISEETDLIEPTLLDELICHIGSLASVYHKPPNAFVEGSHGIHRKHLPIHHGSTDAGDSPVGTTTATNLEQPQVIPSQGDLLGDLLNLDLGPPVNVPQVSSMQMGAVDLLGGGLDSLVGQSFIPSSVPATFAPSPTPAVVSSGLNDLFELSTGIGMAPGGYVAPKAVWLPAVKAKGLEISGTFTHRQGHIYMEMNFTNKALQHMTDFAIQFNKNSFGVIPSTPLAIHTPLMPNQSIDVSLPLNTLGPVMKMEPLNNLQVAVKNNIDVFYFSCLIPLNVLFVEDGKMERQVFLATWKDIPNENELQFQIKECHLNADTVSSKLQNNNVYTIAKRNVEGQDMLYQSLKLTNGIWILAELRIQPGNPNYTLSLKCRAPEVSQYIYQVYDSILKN
Chain of Beta-2 adrenergic receptor (Homo sapiens) (P07550 whole entry, looked up): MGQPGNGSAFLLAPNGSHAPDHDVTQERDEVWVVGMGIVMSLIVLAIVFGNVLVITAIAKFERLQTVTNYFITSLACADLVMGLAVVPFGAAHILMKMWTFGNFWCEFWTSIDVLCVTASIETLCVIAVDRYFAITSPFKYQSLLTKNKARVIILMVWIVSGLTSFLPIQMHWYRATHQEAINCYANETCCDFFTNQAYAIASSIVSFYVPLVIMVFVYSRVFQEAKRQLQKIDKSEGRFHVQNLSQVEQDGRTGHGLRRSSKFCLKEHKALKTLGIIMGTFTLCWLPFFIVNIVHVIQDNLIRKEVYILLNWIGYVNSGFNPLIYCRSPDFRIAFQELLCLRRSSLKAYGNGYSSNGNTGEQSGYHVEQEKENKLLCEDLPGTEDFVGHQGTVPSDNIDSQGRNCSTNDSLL
Chain of ATP-binding cassette sub-family B member 6 (Homo sapiens) (Q9NP58 whole entry, looked up): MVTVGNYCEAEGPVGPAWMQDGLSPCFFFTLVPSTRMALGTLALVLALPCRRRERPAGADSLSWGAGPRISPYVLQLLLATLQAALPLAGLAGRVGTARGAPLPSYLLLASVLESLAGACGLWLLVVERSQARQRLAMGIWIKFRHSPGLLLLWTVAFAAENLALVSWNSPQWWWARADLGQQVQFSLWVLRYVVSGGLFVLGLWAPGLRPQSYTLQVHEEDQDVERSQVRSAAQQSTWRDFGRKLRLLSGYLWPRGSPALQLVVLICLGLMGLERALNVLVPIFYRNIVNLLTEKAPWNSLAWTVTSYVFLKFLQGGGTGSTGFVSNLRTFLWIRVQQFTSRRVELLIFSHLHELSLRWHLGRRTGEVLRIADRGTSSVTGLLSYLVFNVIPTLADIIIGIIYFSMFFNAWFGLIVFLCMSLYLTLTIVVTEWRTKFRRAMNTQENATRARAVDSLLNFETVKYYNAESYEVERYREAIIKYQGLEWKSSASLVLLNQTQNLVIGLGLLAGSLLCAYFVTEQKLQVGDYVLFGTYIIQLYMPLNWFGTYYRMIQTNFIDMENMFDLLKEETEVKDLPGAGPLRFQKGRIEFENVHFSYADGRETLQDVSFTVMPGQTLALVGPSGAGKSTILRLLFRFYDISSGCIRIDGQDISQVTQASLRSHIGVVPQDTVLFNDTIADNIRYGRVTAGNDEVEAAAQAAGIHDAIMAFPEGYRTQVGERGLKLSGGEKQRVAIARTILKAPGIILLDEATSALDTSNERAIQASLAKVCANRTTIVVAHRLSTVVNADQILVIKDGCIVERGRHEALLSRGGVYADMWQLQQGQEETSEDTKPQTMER

COc1cccc(N2C(=O)[C@H]3C(C(=O)c4cnccn4)=NN[C@H]3C2=O)c1
percent of DMSO control GFP [1]: 93.5% (inactive)
GFP response vs DMSO [2]: 123% (inactive)
percent response of DMSO control [3]: 111% (inactive)
GFP response vs DMSO [4]: 79.8% (inactive)
double positive events [5]: 63.5%
vesicle binding response [5]: 191% (inactive)
inhibition [6]: 14.2% (inactive)
superoxide response (% of plate) [7]: 106% (inactive)
aptamer binding inhibition [8]: 2% (inactive)
response [9]: -6.07% (inactive)
inhibition [10]: -1.17% (inactive)
response [11]: -1.86% (inactive)
binding (% of control) [12]: 98.9% (inactive)
efflux inhibition (fraction of control) [13]: -0.13 (inactive)
inhibition [14]: 8% (inactive)
differentiation response [15]: -4.91% (inactive)

CC1CCCc2sc3ncn(N)c(=N)c3c21 (configuration not stated)
percent of DMSO control GFP [1]: 103% (inactive)
percent response of DMSO control [3]: 105% (inactive)
double positive events [5]: 62.2%
vesicle binding response [5]: 246% (inactive)
inhibition [6]: -3.16% (inactive)
superoxide response (% of plate) [7]: 94.2% (inactive)
aptamer binding inhibition [8]: 4% (inactive)
response [9]: 31.1% (inactive)
inhibition [10]: -3.27% (inactive)
response [11]: 3.56% (inactive)
binding (% of control) [12]: 98.2% (inactive)
efflux inhibition (fraction of control) [13]: -0.24 (inactive)
inhibition [14]: 7% (inactive)
differentiation response [15]: -4% (inactive)

COc1cccc(N2CC(O)=C(c3nc4ccccc4c(=O)[nH]3)C2=N)c1
percent of DMSO control GFP [1]: 97.9% (inactive)
GFP response vs DMSO [2]: 130% (inactive)
percent response of DMSO control [3]: 116% (inactive)
GFP response vs DMSO [4]: 75.9% (inactive)
double positive events [5]: 58.4%
vesicle binding response [5]: 140% (inactive)
inhibition [6]: 11.3% (inactive)
superoxide response (% of plate) [7]: 106% (inactive)
aptamer binding inhibition [8]: 5% (inactive)
response [9]: 20.8% (inactive)
inhibition [10]: 2.43% (inactive)
response [11]: 8.28% (inactive)
binding (% of control) [12]: 103% (inactive)
efflux inhibition (fraction of control) [13]: -0.2 (inactive)
inhibition [14]: 14% (inactive)
differentiation response [15]: 2.46% (inactive)

O=C(OCC1OC2OC3(CCCCC3)OC2C2OC3(CCCCC3)OC12)c1ccccc1 (configuration not stated)
percent of DMSO control GFP [1]: 90.9% (inactive)
GFP response vs DMSO [2]: 104% (inactive)
percent response of DMSO control [3]: 116% (inactive)
GFP response vs DMSO [4]: 76.5% (inactive)
double positive events [5]: 60.9%
vesicle binding response [5]: 154% (inactive)
inhibition [6]: 5.49% (inactive)
superoxide response (% of plate) [7]: 102% (inactive)
aptamer binding inhibition [8]: 5% (inactive)
response [9]: 11.7% (inactive)
inhibition [10]: 5.67% (inactive)
response [11]: 1.42% (inactive)
binding (% of control) [12]: 128% (inactive)
efflux inhibition (fraction of control) [13]: 0.09 (inactive)
inhibition [14]: 5% (inactive)
differentiation response [15]: -0.82% (inactive)

Cc1cccc(C)c1NS(=O)(=O)c1ccc(NC(=O)c2ccc(Cl)c([N+](=O)[O-])c2)cc1
percent of DMSO control GFP [1]: 97.7% (inactive)
GFP response vs DMSO [2]: 110% (inactive)
percent response of DMSO control [3]: 116% (inactive)
GFP response vs DMSO [4]: 72.6% (inactive)
double positive events [5]: 62.8%
vesicle binding response [5]: 163% (inactive)
inhibition [6]: 9.37% (inactive)
superoxide response (% of plate) [7]: 103% (inactive)
aptamer binding inhibition [8]: 0% (inactive)
response [9]: -4.38% (inactive)
inhibition [10]: 4.81% (inactive)
response [11]: 13% (inactive)
binding (% of control) [12]: 100% (inactive)
efflux inhibition (fraction of control) [13]: -0.2 (inactive)
inhibition [14]: 9% (inactive)
differentiation response [15]: 13.1% (inactive)

NC12CC3CC(CC(C3)C1)C2
percent of DMSO control GFP [1]: 94.4% (inactive)
GFP response vs DMSO [2]: 119% (inactive)
percent response of DMSO control [3]: 111% (inactive)
GFP response vs DMSO [4]: 78.7% (inactive)
double positive events [5]: 60.2%
vesicle binding response [5]: 195% (inactive)
inhibition [6]: -27.5% (inactive)
superoxide response (% of plate) [7]: 96.9% (inactive)
aptamer binding inhibition [8]: -5% (inactive)
response [9]: -15.1% (inactive)
inhibition [10]: 0.4% (inactive)
response [11]: 3.04% (inactive)
binding (% of control) [12]: 102% (inactive)
efflux inhibition (fraction of control) [13]: -0.24 (inactive)
inhibition [14]: 15% (inactive)
differentiation response [15]: -1.64% (inactive)

C=CCc1cc(Cl)ccc1OCCOCCN(C)C
percent of DMSO control GFP [1]: 103% (inactive)
percent response of DMSO control [3]: 108% (inactive)
GFP response vs DMSO [4]: 75.2% (inactive)
double positive events [5]: 60%
vesicle binding response [5]: 144% (inactive)
inhibition [6]: -4.52% (inactive)
superoxide response (% of plate) [7]: 98.8% (inactive)
aptamer binding inhibition [8]: 4% (inactive)
response [9]: 3.31% (inactive)
inhibition [10]: -5.37% (inactive)
response [11]: -5.95% (inactive)
binding (% of control) [12]: 102% (inactive)
efflux inhibition (fraction of control) [13]: -0.17 (inactive)
inhibition [14]: 1% (inactive)
differentiation response [15]: 16.8% (inactive)

NS(=O)(=O)c1cc2c(cc1Cl)NC(CSCc1ccccc1)=NS2(=O)=O
percent of DMSO control GFP [1]: 97% (inactive)
GFP response vs DMSO [2]: 119% (inactive)
percent response of DMSO control [3]: 118% (inactive)
GFP response vs DMSO [4]: 84.2% (inactive)
double positive events [5]: 40.1%
vesicle binding response [5]: 27.2% (active)
inhibition [6]: -6.15% (inactive)
superoxide response (% of plate) [7]: 95.7% (inactive)
aptamer binding inhibition [8]: 2% (inactive)
response [9]: 5.55% (inactive)
inhibition [10]: -7.6% (inactive)
response [11]: 0.08% (inactive)
binding (% of control) [12]: 103% (inactive)
efflux inhibition (fraction of control) [13]: -0.24 (inactive)
inhibition [14]: 3% (inactive)
differentiation response [15]: 13.9% (inactive)

Nc1cccc(C(=O)O)c1
percent of DMSO control GFP [1]: 95.5% (inactive)
GFP response vs DMSO [2]: 116% (inactive)
percent response of DMSO control [3]: 122% (inactive)
GFP response vs DMSO [4]: 79.2% (inactive)
double positive events [5]: 63.4%
vesicle binding response [5]: 214% (inactive)
inhibition [6]: 10.3% (inactive)
superoxide response (% of plate) [7]: 102% (inactive)
aptamer binding inhibition [8]: 4% (inactive)
response [9]: -6.68% (inactive)
inhibition [10]: -0.66% (inactive)
response [11]: 3.11% (inactive)
binding (% of control) [12]: 102% (inactive)
efflux inhibition (fraction of control) [13]: 0.05 (inactive)
inhibition [14]: 6% (inactive)
differentiation response [15]: -0.82% (inactive)

Cc1ccccc1NC(=O)C1c2ccccc2Oc2ccccc21
percent of DMSO control GFP [1]: 96.1% (inactive)
GFP response vs DMSO [2]: 120% (inactive)
percent response of DMSO control [3]: 110% (inactive)
GFP response vs DMSO [4]: 77.6% (inactive)
double positive events [5]: 65.5%
vesicle binding response [5]: 217% (inactive)
inhibition [6]: 4.52% (inactive)
superoxide response (% of plate) [7]: 86.5% (inactive)
aptamer binding inhibition [8]: 2% (inactive)
response [9]: -5.21% (inactive)
inhibition [10]: -0.97% (inactive)
response [11]: -0.9% (inactive)
binding (% of control) [12]: 105% (inactive)
efflux inhibition (fraction of control) [13]: 0.16 (inactive)
inhibition [14]: 12% (inactive)
differentiation response [15]: -4.09% (inactive)
